D1 ag: activates the human D1 dopamine receptor | P21728 | HEK293 T-REx D1 cells, calcium flux, agonist mode | activation, % at 2 µM | 360,000 tested, 1% active; in the data active means activation above about 30%; further: 0% is about no effect
Target sequence (P21728 whole entry, looked up): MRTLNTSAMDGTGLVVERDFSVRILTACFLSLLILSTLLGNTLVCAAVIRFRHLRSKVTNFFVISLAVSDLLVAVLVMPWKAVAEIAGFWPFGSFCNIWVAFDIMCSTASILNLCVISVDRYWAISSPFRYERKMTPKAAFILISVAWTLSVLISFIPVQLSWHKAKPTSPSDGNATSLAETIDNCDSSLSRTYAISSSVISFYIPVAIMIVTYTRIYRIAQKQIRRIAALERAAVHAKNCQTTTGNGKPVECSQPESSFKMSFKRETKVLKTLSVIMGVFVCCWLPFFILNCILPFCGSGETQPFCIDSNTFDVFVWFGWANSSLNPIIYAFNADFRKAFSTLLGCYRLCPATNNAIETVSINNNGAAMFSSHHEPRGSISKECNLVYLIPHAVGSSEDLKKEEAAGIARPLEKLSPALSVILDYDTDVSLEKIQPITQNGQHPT
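Inducible HEK293 T-REx D1 cells, force-coupled to calcium signalling, were plated at 4000 cells/well with tetracycline and held overnight at 30 C. After no-wash calcium dye loading, compound-evoked calcium rise over 180 s flagged agonists.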
D1 potentiator: potentiators of human D1 dopamine receptor; P21728; HEK293 TREx D1 cells, calcium flux, dopamine EC20 potentiation; potentiation, % at 10 µM; 360,000 tested, 0.036% active; AID 504651; in the data active means potentiation above about 30%; further: 0% is about no effect
Glioma ERSR ind: induces the endoplasmic reticulum stress response in human glioma cells | 420,000 tested, 0.02% active | Potency, µM, for the others: at the highest dose activation, most hits filed as activators | AID 602332 | U87-MG GRP78 promoter luciferase reporter, 16 h; further: potency means the concentration at half of the fitted maximal effect; series mostly up to about 76 µM; % of control where 0% means no effect; nearly all actives have a fitted effect of over 35% in size
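Stably transfected U87-MG glioma cells carrying a GRP78-based luciferase sensor; 16 h compound incubation. Luminescence end-point read 10 min after Bright-Glo addition at room temperature.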
TRHR agonist-1: activates the human TRH receptor. P34981. TRHR cells, calcium flux fluo-8, FDSS agonist mode. activation, % at 2 µM. 360,000 tested, 0.18% active. AID 493084; in the data active means activation above about 30%; further: 0% is about no effect
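Steps: seed TRHR cells overnight; add fluo-8 no-wash Ca dye, RT 30 min–1.5 h; record 10 s baseline; pin-transfer compounds; monitor fluorescence 1 cycle/s for the agonist window. Calcium increases flag candidate agonists.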
D1 antag: human D1 dopamine receptor antagonism | activity change, negative = inhibition, % at 10 µM | HEK293 TREx D1 cells, calcium flux, dopamine EC80; stronger effect = lower value | 360,000 tested, 3.2% active | P21728; in the data active means activity change below about -30%; further: on the % scale 0 is the no-effect control and ±100 the full control effect
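Antagonism measured as reduced calcium response to an EC80 dopamine addition following 180 s compound pre-read; cells were inducible HEK293 Trex D1 plated overnight at 30 C, read kinetically at 1 cycle/sec.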
TRHR enhancer-1: allosteric enhancers of human TRH receptor | P34981 | TRHR cells, fluo-8 calcium fluorescence, EC20 TRH enhancement | enhancement, % at 2 µM | 360,000 tested, 0.66% active; in the data active means enhancement above about 30%; further: 0% is about no effect
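Enhancer read-out: after compound pinning and an initial kinetic agonist-mode read, an EC20 of TRH (10 nM final) was injected and fluo-8 calcium signal (Ex 480/Em 530) followed at 1 s/cycle for 100 cycles in TRHR-expressing cells.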
TRHR enhancer-2: human TRH receptor allosteric enhancement confirmation. shares compounds with TRHR enhancer-1. 970 tested, under 10 active. activity change, negative = inhibition, % at 46.1 µM. TRH receptor cell assay, enhancer confirmation qHTS;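 further: compound effect scored on response to added TRH at EC20 of 10 nM; 0% is about no effect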
TRHR agonist-2: human TRH receptor agonism confirmation; TRHR-expressing cells, agonist activation read-out; Potency, µM (series often up to 46.1 µM), without a hit: at the highest dose activation, most hits filed as activators; 970 tested, 8% active; AID 493078; shares compounds with TRHR enhancer-1; further: potency means the concentration at half of the fitted maximal effect; 0% is about no effect; nearly all actives have a fitted effect of over 75% in size
* hit, by the source's call; ? = inconclusive; . = not tested or not shown. Most compounds without a hit are left out; they make up all but 4% or so of the library. Unless noted, the call rests on the fitted dose curve; in most records, active means well fitted curve in the direction sought with a large enough effect; inconclusive means small, poorly fitted or top-dose-only effect, or another doubt; inactive means no such curve, though single readings can be large; an effect the other way counts as inactive or inconclusive.

SMILES	D1 ag	D1 potentiator	Glioma ERSR ind	TRHR agonist-1	D1 antag	TRHR enhancer-1	TRHR enhancer-2	TRHR agonist-2
OCCC1CN(Cc2ccc3nsnc3c2)CCN1CCc1ccccc1 (configuration not stated)	3	-4	-2%	0	-6	45*	-5	1%
Cn1c(=O)[nH]c(=O)c2c1nc(Br)n2Cc1ccccc1Cl	2	0	-5%	0	-6	2	.	.
CN(C)CCC(O)c1ccccc1 (configuration not stated)	1	-4	-1%	1	-6	5	.	.
CC(=O)N1CCCc2cc(S(=O)(=O)N3CCCC(C(=O)NC(C)C)C3)ccc21 (configuration not stated)	0	2	-4%	0	17	3	.	.
Cc1cc(=O)oc2c(CN3CCCC3)c(O)c(Cl)cc12	17	-3	-1%	-2	-12	59*	-12	3%
COc1cccc(N=C2NC(=O)/C(=C/c3cc([N+](=O)[O-])ccc3O)S2)c1	83*	3	-2%	55*	34	1	5	?
CCn1c(N)nc2c1c(=O)n(C)c(=O)n2C	3	-10	-3%	1	0	44*	2	-1%
C[C@H](CO)N1C[C@H](C)[C@@H](CN(C)C(=O)Nc2ccc(C(F)(F)F)cc2)Oc2ccc(NC(=O)Nc3ccc4c(c3)OCO4)cc2C1=O	.	.	-4%	.	.	.	.	.
Cc1cccc(Cn2c(NCCO)nc3c2c(=O)n(C)c(=O)n3C)c1	1	-1	-3%	0	1	-3	.	.
CN1CCC(=NNC(=O)CSc2ccc(Cl)cc2)CC1	1	1	20%	0	1	44*	-5	0%
O=C(NCc1ccco1)c1ccccc1NS(=O)(=O)c1ccc(Cl)s1	21	-1	-5%	1	.	-11	.	.
CC1=NN(c2ccc(C(=O)O)cc2)C(=O)CC1	3	-2	1%	0	-3	44*	5	5%
CC(C(=O)Nc1ccc(F)c(F)c1F)N(C)CCOc1ccccc1 (configuration not stated)	1	-11	-1%	0	-17	46*	-8	1%
Cc1cc(C)c(S(=O)(=O)Nc2nnc(CC(C)C)s2)c(C)c1	0	-4	1%	1	7	-5	.	.
COC(=O)N1CCC2(CCN(C(=O)Nc3ccccc3)CC2)CC1	.	.	-3%	.	.	.	.	.
COc1cc(N(CCCn2cnc3c(SC)ncnc32)CCCn2cnc3c(SC)ncnc32)cc(OC)c1OC	.	.	-1%	.	.	.	.	.
CCC(=O)Nc1ccc(O)cc1	.	.	-3%	.	.	.	.	.
Cc1ccc(C(=O)CSc2nnc(C(C)C)n2C)cc1C	3	7	11%	-1	10	42*	-6	-1%
Cc1cccc2cc3c(N)c(C(=O)N4CCc5ccccc54)sc3nc12	126*	4	2%	53*	-26	13	?	18µM*
COc1ccc(NC(=O)C2CCCN(S(=O)(=O)c3ccc4[nH]c(=O)ccc4c3)C2)cc1Cl (configuration not stated)	1	-4	-4%	0	5	4	.	.
Cc1ccc(C(=O)NCCNC(=O)COc2ccccc2Cl)cn1	2	-4	-1%	0	-10	3	.	.
Cc1ccc(/C=N/NC(=O)Cn2cnc3ccccc32)o1	2	5	-8%	0	-11	1	.	.
CC(C)c1c(C(=O)N/N=C/C=C/c2ccccc2)nnn1-c1nonc1N	19	-7	-2%	0	6	76*	9	1%
O=C(NCc1cccc(Cl)c1)c1cc2ccc3cccnc3c2[nH]1	3	6	-4%	1	6	-9	.	.
COc1cccc(/C=N/NC(=O)c2c(C)nc3ccc(Br)cn23)c1O	5	-4	0%	35*	-3	2	0	?
SMILES	D1 ag	D1 potentiator	Glioma ERSR ind	TRHR agonist-1	D1 antag	TRHR enhancer-1	TRHR enhancer-2	TRHR agonist-2
COc1cc(/C=C2\SC(=N)N(c3ccc4c(c3)OCO4)C2=O)cc(OC)c1O	16	-4	-6%	45*	-5	5	1	?
COc1cc(CNCc2ccccn2)ccc1OCC(=O)NC1CCCCC1	0	0	-1%	-1	3	45*	1	-1%
O=P1(c2ccccc2)C=Cn2c1cc1c2CCCC1 (configuration not stated)	0	2	-3%	0	7	60*	12	-1%
COc1ccc(NC(=O)CCc2c(C)nn(-c3ccc(N4CCOCC4)nn3)c2C)cc1	5	1	3%	0	-3	-6	.	.
Cc1ccc(NCc2ccc(O)c3ncccc23)cc1	2	7	-1%	0	10	46*	4	1%
O=C(N/N=C/c1ccc([N+](=O)[O-])o1)C(=O)Nc1ccc(C(=O)O)cc1	2	5	-1%	1	-3	12	.	.
CC1=CC(=C(C#N)c2nc3ccccc3s2)C=C(C)N1CC1CCCO1 (configuration not stated)	43*	-6	2%	39*	6	5	?	18µM*
COC(=O)C1=NN(C(=O)c2ccc(Cl)cc2)C(O)(c2ccccc2)C1 (configuration not stated)	30*	-4	-3%	47*	3	-6	-7	18µM*
CC(Sc1ccc(S(=O)(=O)N2CCCCCC2)cn1)C(N)=O (configuration not stated)	5	-2	-3%	1	-23	17	.	.
CCOC(=O)C1CCN(Cc2ccccc2C(F)(F)F)CC1	0	-2	-3%	0	2	-1	.	.
CCOC(=O)/C(C#N)=C/N=c1ccc(C)cn1C	0	-10	-3%	0	-5	2	.	.
Cc1ccc(CN(C)C(=O)c2ccc(S(=O)(=O)N(C)c3ccccc3)cc2)o1	5	-4	-7%	0	-26	-2	.	.
CCCC[C@@H]1CN2[C@H](c3ccc(Br)cc3)[C@H](C)CC[C@H]2C(=O)O1	.	.	-5%	.	.	.	.	.
O=C(c1ccc(CSc2nc3ccncc3n2Cc2ccccc2F)cc1)N1CCCCC1	-1	0	2%	0	4	58*	-9	0%
CCOC(=O)Cn1c(=O)c(F)cn(Cc2ccc(OC)c([N+](=O)[O-])c2)c1=O	4	-4	-3%	1	2	67*	-3	-1%
COc1ccc(CC(=O)Nc2cccc(-c3ccc4nnc(C)n4n3)c2)cc1	3	1	1%	-1	5	-1	.	.
